# The supplement of paper PMC8728848
# The sample as a whole holds a higher share of the strongest signals than the screen did.
# Legend:
# Assay in all cases: glycan array binding signal (z-score within array); higher = stronger binding
# Details in all cases: glycan notation: IUPAC condensed, linker removed; mutation: D224N
# [1] = biological target: GlcNAc(a1-4)Gal(b1-4)GlcNAc(b1-3)Gal(b1-4)[Fuc(a1-3)]GlcNAc(b1-3)Gal(b1-4)[Fuc(a1-3)]GlcNAc
# Procedure, shortened: (§1)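 Glycan array data were curated from 3228 arrays in the Consortium for Functional Glycomics database and kept only where the protein sequence was available. Glycan names were converted to IUPAC-condensed notation, and columns mapping to the same glycan were averaged. The binding signal is a within-array Z-score, averaged across arrays of the same protein sequence at different concentrations or buffers and across linkers. Negative Z-scores can be read as non-binding.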
# [2] = biological target: GlcNAc(b1-3)Gal(b1-4)GlcNAc(b1-3)Gal(b1-4)GlcNAc(b1-2)Man(a1-3)[GlcNAc(b1-3)Gal(b1-4)GlcNAc(b1-3)Gal(b1-4)GlcNAc(b1-2)Man(a1-6)]Man(b1-4)GlcNAc(b1-4)GlcNAc
# Procedure, shortened: as §1
# [3] = biological target: GlcNAc(b1-3)Gal(b1-4)GlcNAc(b1-3)Gal(b1-4)GlcNAc(b1-2)[GlcNAc(b1-3)Gal(b1-4)GlcNAc(b1-3)Gal(b1-4)GlcNAc(b1-6)]Man(a1-6)[GlcNAc(b1-3)Gal(b1-4)GlcNAc(b1-3)Gal(b1-4)GlcNAc(b1-2)Man(a1-3)]Man(b1-4)GlcNAc(b1-4)[Fuc(a1-6)]GlcNAc
# Procedure, shortened: as §1
# [4] = biological target: GlcNAc(b1-3)Gal(b1-4)GlcNAc(b1-3)Gal(b1-4)GlcNAc(b1-3)Gal(b1-4)GlcNAc(b1-2)Man(a1-3)[GlcNAc(b1-3)Gal(b1-4)GlcNAc(b1-3)Gal(b1-4)GlcNAc(b1-3)Gal(b1-4)GlcNAc(b1-2)Man(a1-6)]Man(b1-4)GlcNAc(b1-4)[Fuc(a1-6)]GlcNAc
# Procedure, shortened: as §1
# [5] = biological target: GlcNAc(b1-3)Gal(b1-4)GlcNAc(b1-3)Gal(b1-4)GlcNAc(b1-3)Gal(b1-4)GlcNAc(b1-3)Gal(b1-4)GlcNAc(b1-2)Man(a1-3)[GlcNAc(b1-3)Gal(b1-4)GlcNAc(b1-3)Gal(b1-4)GlcNAc(b1-3)Gal(b1-4)GlcNAc(b1-3)Gal(b1-4)GlcNAc(b1-2)Man(a1-6)]Man(b1-4)GlcNAc(b1-4)GlcNAc
# Procedure, shortened: as §1
# [6] = biological target: GlcNAc(b1-3)Gal(b1-4)GlcNAc(b1-6)[GlcNAc(b1-3)Gal(b1-3)]GalNAc
# Procedure, shortened: as §1
# [7] = biological target: GlcNAc(b1-4)[GlcNAc(b1-6)]GalNAc
# Procedure, shortened: as §1
# [8] = biological target: Kdn(a2-3)Gal(b1-4)[Fuc(a1-3)]GlcNAc
# Procedure, shortened: as §1
# [9] = biological target: Man(a1-2)Man(a1-2)Man(a1-6)[Man(a1-3)]Man
# Procedure, shortened: as §1
# Man(a1-3)[Man(a1-6)]Man = biological target: Man(a1-3)[Man(a1-6)]Man
# Procedure, shortened: as §1
# [10] = biological target: Man(a1-3)[Man(a1-6)]Man(a1-6)[Man(a1-3)]Man
# Procedure, shortened: as §1
# [11] = biological target: Neu5Ac(a2-3)Gal(b1-4)GlcNAc(b1-3)Gal
# Procedure, shortened: as §1
# [12] = biological target: Neu5Ac(a2-3)Gal(b1-4)GlcNAc(b1-3)Gal(b1-4)[Fuc(a1-3)]GlcNAc
# Procedure, shortened: as §1
# [13] = biological target: Neu5Ac(a2-3)Gal(b1-4)GlcNAc(b1-3)[Neu5Ac(a2-3)Gal(b1-4)GlcNAc(b1-6)]GalNAc
# Procedure, shortened: as §1
# [14] = biological target: Neu5Ac(a2-3)Gal(b1-4)[Fuc(a1-3)]GlcNAc(b1-3)Gal(b1-4)GlcNAc
# Procedure, shortened: as §1
# [15] = biological target: Neu5Ac(a2-3)Gal(b1-4)[Fuc(a1-3)]GlcNAc(b1-6)[Neu5Ac(a2-3)Gal(b1-3)]GalNAc
# Procedure, shortened: as §1
# [16] = biological target: Neu5Ac(a2-3)Gal6S(b1-4)[Fuc(a1-3)]GlcNAc
# Procedure, shortened: as §1
# [17] = biological target: Neu5Ac(a2-6)Gal(b1-4)GlcNAc(b1-2)Man(a1-3)Man(b1-4)GlcNAc(b1-4)GlcNAc
# Procedure, shortened: as §1
# [18] = biological target: Neu5Ac(a2-6)Gal(b1-4)GlcNAc(b1-2)Man(a1-6)[Man(a1-3)]Man(b1-4)GlcNAc(b1-4)GlcNAc
# Procedure, shortened: as §1
# [19] = biological target: Neu5Ac(a2-6)Gal(b1-4)GlcNAc(b1-3)Gal(b1-4)GlcNAc(b1-2)Man(a1-3)[Neu5Ac(a2-6)Gal(b1-4)GlcNAc(b1-3)Gal(b1-4)GlcNAc(b1-2)Man(a1-6)]GalNAc
# Procedure, shortened: as §1
# [20] = biological target: Neu5Ac(a2-6)Gal(b1-4)GlcNAc(b1-3)Gal(b1-4)GlcNAc(b1-3)Gal(b1-4)GlcNAc(b1-2)Man(a1-3)[Neu5Ac(a2-6)Gal(b1-4)GlcNAc(b1-3)Gal(b1-4)GlcNAc(b1-3)Gal(b1-4)GlcNAc(b1-2)Man(a1-6)]GalNAc
# Procedure, shortened: as §1
# [21] = biological target: Neu5Ac(a2-6)Gal(b1-4)GlcNAc(b1-3)GalNAc
# Procedure, shortened: as §1
# [22] = biological target: Neu5Ac(a2-8)Neu5Ac(a2-3)Gal(b1-4)Glc
# Procedure, shortened: as §1
# [23] = biological target: Neu5Ac(a2-8)Neu5Ac(a2-8)Neu5Ac(a2-3)Gal(b1-4)Glc
# Procedure, shortened: as §1
# [24] = biological target: Neu5Ac(a2-8)Neu5Ac(a2-8)Neu5Ac(a2-3)[GalNAc(b1-4)]Gal(b1-4)Glc
# Procedure, shortened: as §1
binder,measurement,setting,value
a L Fucosidase (Thermotoga maritima) (protein) MASMKPRYKPDWESLREHTVPKWFDKAKFGIFIHWGIYSVPGWATPTGELGKVPMDAWFFQNPYAEWYENSLRIKESPTWEYHVKTYGENFEYEKFADLFTAEKWDPQEWADLFKKAGAKYVIPTTKHHDGFCLWGTKYTDFNSVKRGPKRDLVGDLAKAVREAGLRFGVYYSGGLDWRFTTEPIRYPEDLSYIRPNTYEYADYAYKQVMELVDLYLPDVLWNNMGWPEKGKEDLKYLFAYYYNKHPEGSVNDRWGVPHWDFKTAEYHVNYPGDLPGYKWEFTRGIGLSFGYNRNEGPEHMLSVEQLVYTLVDVVSKGGNLLLNVGPKGDGTIPDLQKERLLGLGEWLRKYGDAIYGTSVWERCCAKTEDGTEIRFTRKCNRIFVIFLGIPTGEKIVIEDLNLSAGTVRHFLTGERLSFKNVGKNLEITVPKKLLETDSITLVLEAVEE,glycan array binding signal (z-score),[1],0.08
same,glycan array binding signal (z-score),[2],0.079
same,glycan array binding signal (z-score),[3],0.296
same,glycan array binding signal (z-score),[4],3.94
same,glycan array binding signal (z-score),[5],-0.204
same,glycan array binding signal (z-score),[6],1.65
same,glycan array binding signal (z-score),[7],-0.289
same,glycan array binding signal (z-score),[8],0.051
same,glycan array binding signal (z-score),[9],-0.125
same,glycan array binding signal (z-score),Man(a1-3)[Man(a1-6)]Man,0.332
same,glycan array binding signal (z-score),[10],0.223
same,glycan array binding signal (z-score),[11],-0.187
same,glycan array binding signal (z-score),[12],1.75
same,glycan array binding signal (z-score),[13],0.483
same,glycan array binding signal (z-score),[14],1.9
same,glycan array binding signal (z-score),[15],2.83
same,glycan array binding signal (z-score),[16],-0.732
same,glycan array binding signal (z-score),[17],1.99
same,glycan array binding signal (z-score),[18],0.081
same,glycan array binding signal (z-score),[19],2.02
same,glycan array binding signal (z-score),[20],10.5
same,glycan array binding signal (z-score),[21],1.83
same,glycan array binding signal (z-score),[22],-0.893
same,glycan array binding signal (z-score),[23],0.654
same,glycan array binding signal (z-score),[24],0.362
